Screening results as filed in PubChem BioAssay.
In the library only some 21% were active in any assay of this set; here they are far more common.
ClpP mod – qHTS Assay for Activators of ClpP. ATP-dependent Clp protease proteolytic subunit (Bacillus subtilis (strain 168)), P80244. purified B. subtilis ClpP, FRET peptide cleavage, 20 min. Potency, µM (top dose mostly 57.5 µM), inactives show top-dose activity change, negative = active. 1.9% of 340,000 active; active = well fitted falling curve with a large enough effect; inconclusive = small, poorly fitted or top-dose-only effect; inactive = no such curve, though single readings can be large or run the other way; also: potency is read from the fitted curve at half-maximal effect; the source files actives as falling curves though it sought activators and does not explain the sign; nearly all actives have a fitted effect of over 65% in size
Target sequence (P80244 whole entry, looked up): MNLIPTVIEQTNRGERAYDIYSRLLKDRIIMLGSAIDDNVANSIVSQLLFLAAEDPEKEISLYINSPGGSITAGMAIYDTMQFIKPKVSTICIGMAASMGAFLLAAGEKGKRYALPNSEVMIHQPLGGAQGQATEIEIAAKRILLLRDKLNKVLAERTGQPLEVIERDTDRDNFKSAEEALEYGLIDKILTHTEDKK
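Buffer: 100 mM Tris/HCl pH8, 100 mM KCl, 0.05% low protease BSA, 2.5% glycerol, 0.01% Tween-20. ClpP 10 microg/mL final; 20 min RT; delta FRET normalized to ADEP and DMSO controls.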
D3 antag – D3 dopamine receptor (human) antagonism; P35462; D3R cells, DiscoveRx beta-arrestin luminescence, antagonist mode; hits give low values; AID 652054; max response, negative = inhibition, %; 2.5% of 360,000 active; in the data active = max response below about -50%; inconclusive = no clear call, values can overlap the other calls; also: % is scaled to controls: 0 for no effect and ±100 for the full control effect
Target sequence (P35462 whole entry, looked up): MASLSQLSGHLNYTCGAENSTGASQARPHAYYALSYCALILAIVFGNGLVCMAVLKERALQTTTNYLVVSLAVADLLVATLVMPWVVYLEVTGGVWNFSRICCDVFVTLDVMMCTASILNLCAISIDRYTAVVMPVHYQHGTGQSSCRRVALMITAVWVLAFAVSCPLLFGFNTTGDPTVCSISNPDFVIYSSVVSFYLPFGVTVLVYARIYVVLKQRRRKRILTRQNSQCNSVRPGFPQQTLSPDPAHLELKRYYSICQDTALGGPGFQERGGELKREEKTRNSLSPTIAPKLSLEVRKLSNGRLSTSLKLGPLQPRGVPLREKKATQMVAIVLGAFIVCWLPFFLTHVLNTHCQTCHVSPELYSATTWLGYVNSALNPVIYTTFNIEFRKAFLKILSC
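Cells plated overnight at 1500 cells/well, then exposed to library compounds with dopamine controls for 90 minutes at 37 degrees C. DiscoveRx reagent added for 30–60 minutes at room temperature; luminescence read, quantitative HTS format.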
IL1B secr inh – inhibitors of inflammasome signaling (IL-1 beta secretion); THP-1 LPS/ATP IL-1B secretion, AlphaLISA, 16 h; hits give low values; activity change, % at 57.5 µM; 4.7% of 360,000 active; in the data active = activity change below about -50%; inconclusive = mostly about -30% to -49%; also: % is scaled to controls: 0 for no effect and ±100 for the full control effect
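Secreted IL-1B measured by AlphaLISA bead assay after 16 h compound exposure of THP-1 cells; compounds (final up to 57.5 uM) added 1 h before LPS (250 ng/mL) and ATP (1.25 mM) stimulation; lower signal means less secretion.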
DT40 TDP1 no CPT – qHTS for Inhibitors of human tyrosyl-DNA phosphodiesterase 1 (TDP1): qHTS in cells in absence of CPT; AID 686978, 2013; Potency, µM (titrated, usually from 46.2 µM), without a hit: at the top dose activity change, negative = growth inhibition, usual class: inhibitors; 15% of 420,000 active; DT40 Tdp1-/- hTDP1 cells, no CPT, ATP luminescence, 48 h; also: potency is read from the fitted curve at half-maximal effect; % is scaled to controls: 0 for no effect and ±100 for the full control effect; nearly all actives have a fitted effect of over 55% in size
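Seeded 400 DT40-hTDP1 cells/well (vehicle DMSO, no 20 nM CPT); pinned compounds; ≥48 hr at 37 °C; CellTiter-Glo luminescence as viability measure.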
DRD3 agonist – activates the human D3 dopamine receptor; max activation, %; D3R DiscoveRx beta-arrestin cells, luminescence, 90 min; AID 652048; 0.58% of 410,000 active; P35462; in the data active = max activation above about 30%; also: 0% is about no effect
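Agonist mode: compounds and dopamine controls were applied to plated cells for 90 min at 37 degrees C after an overnight attachment at 1500 cells/well. Luminescent read-out followed 30 - 60 minutes at room temperature with DiscoveRx detection reagent.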
DT40 TDP1 CPT – growth inhibition of DT40 Tdp1-/-;hTDP1 cells with camptothecin (screen for TDP1 inhibitors); Potency, µM (top dose mostly 46.2 µM), inactives show top-dose activity change, negative = growth inhibition, usual class: inhibitors; 12% of 420,000 active; chicken DT40 Tdp1-/-;hTDP1 cells + 20 nM CPT, ATP luminescence, 48 h; also: potency is read from the fitted curve at half-maximal effect; % is scaled to controls: 0 for no effect and ±100 for the full control effect; nearly all actives have a fitted effect of over 55% in size
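Cell growth measured by CellTiter-Glo luminescence after a minimum 48 h, 37 C compound exposure with 20 nM CPT in Tdp1-knockout DT40 cells stably expressing hTDP1, seeded 400/well; qHTS titration format.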
* = called active by the depositor; i = inactive; ? = inconclusive; / = no result given; [ ] = another dose, or the depositor's remark. Unless noted, calls follow the shape of the dose curve; as a rule, active = well fitted inhibition curve with a large enough effect; inconclusive = small, poorly fitted or top-dose-only effect; inactive = flat fitted curve, though single readings scatter.

SMILES	ClpP mod	D3 antag	IL1B secr inh	DT40 TDP1 no CPT	DRD3 agonist	DT40 TDP1 CPT
Cc1ccc(C(=O)N2CC=C(c3ccccc3)CC2)o1	/	-8	-21	?	-4	?
COc1nc(=O)n(C2OC(CO)C(O)C2O)cc1C (stereo not given)	35µM*	5	4	3%	3	-3%
Cc1ccc(N=C2NC(=O)/C(=C/c3cccn3C)S2)c(C)c1	/	-9	-21	6.5µM*	5	?
COc1ccc(C(CNC(=O)c2cccc(NS(=O)(=O)c3ccccc3)c2)N2CCCC2)cc1 (stereo not given)	0%	-88*	-3	?	-2	?
COc1ccccc1CNC(=O)COC(=O)c1cc(-c2ccco2)nc2ccccc12	37%	9	39	?	2	?
CCC(=O)N1CCCc2cc(S(=O)(=O)CCC(=O)Nc3ccccc3C)ccc21	-1%	-6	20	-27%	-3	-15%
CCOC(=O)C1CCCC12Nc1cccc3cccc(c13)N2 (stereo not given)	/	-13	-11	15µM*	-3	18µM*
CCCCN(C(=O)C1CCC(CNS(=O)(=O)c2cccc3nsnc23)CC1)c1ccccc1 (stereo not given)	-2%	/	/	21µM*	5	?
COc1ccc(N(CC(=O)NCCSCc2ccccc2C)S(=O)(=O)c2ccccc2)cc1	-10%	-14	-19	16µM*	-8	16µM*
CCC1CCc2c(sc(NC(=O)C3CC=CCC3C(=O)O)c2C#N)C1 (stereo not given)	-3%	0	0	-7%	33*	2%
Cn1c(SCc2ccccc2)nnc1-c1ccc2c(c1)OCO2	-13%	0	-20	?	5	15%
CCc1ccc(-c2n[nH]nc2C2=CC(=O)C[C@H](c3ccc(F)cc3)C2)cc1	-2%	-12	-29	2.9µM*	5	?
Cc1cc(C(=O)N2CCC2(C)C(=O)Nc2ccc3[nH]ncc3c2)nn1C (stereo not given)	0%	-16	?	-18%	-3	?
CCNc1nc(Oc2ccc(Cl)cc2Cl)cc(C(F)(F)F)n1	-9%	-2	7	?	4	?
CSC1=NC2(C[C@H]2c2ccccc2)C(=O)N1C (stereo not given in full)	1%	-11	10	-13%	-1	1%
O=[N+]([O-])c1cccc(CSc2ncnc3ccccc23)c1	1%	-16	-61*	?	-1	-16%
Cc1cc(-c2ccccc2)c(C#N)c(N)n1	32µM*	20	14	-19%	5	-19%
Cn1cc(/C=C(\C#N)C(=O)Nc2cccc([N+](=O)[O-])c2)c2ccccc21	0%	16	-26	8.2µM*	5	13µM*
COC(=O)[C@]1(C)N[C@H](c2ccc(-c3ccc(Cl)c(Cl)c3)c(OC)c2)[C@@H]2C(=O)N(C)C(=O)[C@@H]21	4%	0	-13	7.3µM*	-11	9.2µM*
CCOC(=O)c1c(C)n(-c2ccccc2)c2ccc(OC(=O)c3c(F)cccc3F)cc12	5%	/	/	-7%	-13	-9%
Cc1cn([C@H]2C[C@H](O)[C@@H](CCC(=O)NCc3ccco3)O2)c(=O)[nH]c1=O	-23%	0	0	-19%	-13	-4%
CC(=O)c1cccc(NC(=O)Cn2cnc3c2c(=O)n(C)c(=O)n3C)c1	0%	/	/	?	-5	?
O=C(Nc1cccc(C(F)(F)F)c1)c1cc(S(=O)(=O)N2CCCCC2)ccc1N1CCOCC1	-22%	40	?	18µM*	-15	23µM*
NC(=O)CC(NC(=O)Cc1ccc(Br)cc1)c1ccc(NC2CCCCCC2)c([N+](=O)[O-])c1 (stereo not given)	1%	-21	?	?	-3	18µM*
O=C(Nc1nc2c(F)cccc2s1)C1CC1	2%	16	22	-12%	2	-6%
SMILES	ClpP mod	D3 antag	IL1B secr inh	DT40 TDP1 no CPT	DRD3 agonist	DT40 TDP1 CPT
Cc1ccc(CNc2ncnc3sc(C(=O)N4CCC[C@H]4C(N)=O)c(C)c23)o1	/	/	/	-29%	/	0%[9.04 µM]
O=S(=O)(c1cc(F)ccc1F)N1CCC2(CC1)OCCO2	3%	10	21	13%	-11	-1%
Cc1ccc(CNC(=O)[C@H]2O[C@@H](n3ccc(N)nc3=O)[C@H](O)[C@@H]2O)o1	0%	-126*	6	-4%	-24	-6%
COc1ccc(C(=O)c2cnc3cc4c(cc3c2C)OCO4)cc1	0%	22	-56*	?	14	?
CC(=O)Nc1ccc2ccccc2c1[N+](=O)[O-]	/	-6	-3	-15%	-9	-3%
CN(C)C(=O)c1ccc(-c2nc(Nc3ccc(F)cc3)c3ccccc3n2)cc1	/	/	/	23µM*	/	?
COc1cc(C(=O)N2CCN(Cc3ccc4c(c3)OCO4)CC2)cc(OC)c1OC	1%	12	7	-5%	4	-1%
CC1(C(=O)O)CCC(C(=O)NNC(=O)c2ccccc2Cl)C1(C)C (stereo not given)	/	3	/	12%	3	8%
CCCCN(C)C(=O)C1CCC(CNS(=O)(=O)c2ccc3c(c2)CC(C)N3C(=O)C2CC2)CC1 (stereo not given)	0%	11	-12	23µM*	5	10µM*
CCN(c1ccccc1)S(=O)(=O)c1ccc(NC(=O)c2nc(SC)ncc2Cl)cc1	-3%	/	/	21µM*	0	12µM*
COc1ccc(CCNC(=O)CCc2c(C)c3cc4c(C)coc4c(C)c3oc2=O)cc1OC	?	/	/	8.2µM*	-3	21µM*
COc1ccc(C(=O)NN=C2CCCC2)cc1OC	0%	11	26	10%	-19	2%
Cn1nccc1-c1cc(Cl)cc(Cl)c1O	/	-27	/	-29%	-24	-21%
CC1CCN(CCC(=O)Nc2ccc3c(c2)CCC3)CC1	-1%	-59*	8	-19%	-30	-15%
Cc1nnsc1S(=O)c1ccc(Br)cc1 (stereo not given)	0%	-12	-8	?	-5	18µM*
O=C1CC(Sc2nnc(-c3ccccc3)o2)C(=O)N1c1ccccc1 (stereo not given)	16%	-15	-17	4.6µM*	-2	2.9µM*
